The results in this text go back to PubChem BioAssay AID624351 (Southern Research Specialized Biocontainment Screening …, 2012).

“And” between values parts separate entries of the source, which are not always exact repeats. Equal values may be shown once. Screen size: about 2,400 compounds; about 1,400 (58%) were called active. So high a share suggests a set chosen from earlier hits. Some of the results follow. Values without a mark were called inactive.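 How the source made its calls: active means inhibition of 30% or more at any tested dose; inconclusive means primary hits over the limit that were never retested; inactive means the rest.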

This assay in a line: ADP Hunter readout inhibition without MgcRacGAP – biochemical, coupled enzyme counter-screen, artefact control for MgcRacGAP inhibitor project, dose response (AID 624351).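 Further: signal is the ADP detection kit reading of free GDP without any GAP enzyme.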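 On inhibition: 0% = median positive control wells and 100% = median negative control wells.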 The note with it: fluorescence, no MgcRacGAP; series mostly up to 80 µM.
`CCc1ccc(N2C(=O)NC(=O)/C(=C\c3cc(C)n(-c4cc(C(=O)O)cc(C(=O)O)c4)c3C)C2=O)cc1`: the IC50 (in general, the concentration that inhibits the measured activity by half) is “inactive”.

In the case of `CN1C2CCC1/C(=C/c1ccccn1)C(=O)/C2=C\c1ccccn1`, the IC50 result is “inactive”. On the same count and under the same terms, the result for `C=CCN1C(=O)NC(=O)/C(=C/C=C/c2ccccc2)C1=O` reads “inactive”. On the same count and under the same terms, in the case of `O=C1CN(O)C(c2ccccc2)=c2cc(Br)ccc2=N1` it was “inactive”.

`O=C(O)CCn1cc(C=C2C(=O)NC(=S)NC2=O)c(-c2ccccc2)n1`: the IC50 entry was “inactive”. Regarding `COc1cc2c(ccc3c4cc(OC)c(OC)cc4c[n+](C)c23)cc1O`, the IC50 entry is “inactive”. Same read-out and setting: in the case of `Cc1cc(/C=C2\C(=O)NC(=O)N(c3ccccc3F)C2=O)c(C)n1-c1cc(C(=O)O)cc(C(=O)O)c1` it was “inactive”. The same measure, in the same setting: the result for `O=C(COc1ccccc1)N1CCN(C2CCCC2)CC1` reads “inactive”; that for `COc1ccc(CCNCc2ccccc2)cc1`, “inactive”. The same measure, in the same setting: in the case of `O=C1NC(=O)C(=Cc2ccco2)C(=O)N1` it was “inactive”.

As to `CN(C)c1ccc2c(c1)N=C(c1ccco1)OP2(=S)N1CCOCC1` (stereo unspecified), the IC50 result is “inactive”. Still for that read-out and setting: the result for `O=C(O)CCn1cc(C=C2C(=O)NC(=S)NC2=O)c(-c2cccc(Br)c2)n1` reads “inactive”; that for `CN1CCN(c2ccc(N)cc2)CC1`, 42.7 µM (active). Same read-out and setting: in the case of `CN(C)c1ccc(/C=C/c2cc[n+](C)c3ccccc23)cc1` it was 47.2 µM (active) and 59.7 µM (active).

Regarding `CN(C)c1ccc(/C=C2/C(=O)NC(=O)N(Cc3ccco3)C2=O)cc1`, the IC50 result is “inactive”. Same read-out and setting: in the case of `O=C1NC(=S)N(c2ccccc2)C(=O)/C1=C/c1ccco1` it was “inactive”; in that of `N/C(=N\N=C/c1ccc(-c2ccc(O)c(C(=O)O)c2)o1)N[N+](=O)[O-]`, “inactive”. Same read-out and setting: the result for `COc1cccc(CN2CCN(Cc3cccc(F)c3)CC2)c1` reads “inactive”. The same measure, in the same setting: the result for `CN(C)C1C(=O)C(C(N)=O)=C(O)C2(O)C(=O)C3=C(O)c4c(O)cccc4C(C)(O)C3C(O)C12` (stereo unspecified) reads “inactive”.

`O=C1NC(=O)C(=Cc2cccs2)C(=O)N1`: the IC50 entry was “inactive”. On the same count and under the same terms, the result for `Cc1ccc2c(C)c3ccc4ccccc4c3c[n+]2c1` reads “inactive”; that for `COc1cc(CNCCc2ccc3c(c2)OCO3)cc(OC)c1OC`, “inactive”; that for `CSc1ccc(CN2CCN(Cc3ccccc3Cl)CC2)cc1`, “inactive”. Still for that read-out and setting: the result for `COc1ccc(CN2CCN(Cc3ccccc3OC)CC2)cc1` reads “inactive”; that for `c1ccc2c(c1)Nc1ccccc1S2`, 17.2 µM (active). In the case of `CC1CCCCN1Cc1cccnc1` (stereo unspecified), the IC50 result was “inactive”. Same read-out and setting: in the case of `O=C1NC(=O)N(CCC2=CCCCC2)C(=O)/C1=C/c1ccc(O)cc1` it was “inactive”; in that of `CCc1c(C)nc(N)nc1N1N=C1SC(C(C)=O)C(C)=O`, “inactive”. With `O=[N+]([O-])c1ccc2c(c1)Cc1cc(O)ccc1-2`, the IC50 is 24.5 µM (active). Still for that read-out and setting: the result for `O=C(NC1CCCCC1)Oc1cc2oc(=O)sc2cc1Cl` reads “inactive”.

For the molecule `CCN1CCN(c2ccc(N)c(C)c2)CC1`, the IC50 is 45.2 µM (active).

As to `COc1cc(/C=C2/C(=O)NC(=O)N(c3ccccc3)C2=O)ccc1O`, the IC50 entry was “inactive”. Still for that read-out and setting: the result for `COc1ccccc1-n1c(O)c(/C=C2\C=Nc3ccccc32)c(=O)[nH]c1=O` reads “inactive”.

In the case of `O=C1NC(=O)C(=Cc2coc3ccc(O)cc3c2=O)C(=O)N1`, the IC50 result is “inactive”. Same read-out and setting: the result for `Clc1ccc(OCC#CCN2CCCCCC2)cc1` reads “inactive”; that for `COP(=S)(OC)SCn1nnc2ccccc2c1=O`, “inactive”. With `Cc1cc(/C=C2\C(=O)NC(=O)N(c3cccc(F)c3)C2=O)c(C)n1-c1cc(C(=O)O)cc(C(=O)O)c1`, the IC50 entry is “inactive”. `Nc1ccc(-c2ccc(N)cc2)cc1`: the IC50 was 8 µM (active). As to `c1ccc(CN2CCN(Cc3ccc4ccccc4c3)CC2)cc1`, the IC50 result is “inactive”.

Turning to `COc1ccc(N2CC2c2ccncc2)cc1` (stereo unspecified), the IC50 entry was “inactive”.

In the case of `CN1CCN(c2ccc(N)c(N3CCN(C)CC3)c2)CC1`, the IC50 is 56 µM (active). The same measure, in the same setting: the result for `Cc1ccc(OCC(=O)N2CCN(CC3CC4C=CC3C4)CC2)cc1` (stereo unspecified) reads “inactive”; that for `O=C1NC(=O)N(c2ccc3c(c2)OCO3)C(=O)/C1=C\c1ccc(-c2ccccc2C(=O)O)o1`, “inactive”; that for `O=C(COc1ccccc1)N1CCN(CC2CC3C=CC2C3)CC1` (stereo unspecified), “inactive”.

For the molecule `CN(C)[C@@H]1C(=O)C(C(N)=O)=C(O)[C@@]2(O)C(=O)C3=C(O)c4c(O)cccc4[C@@](C)(O)[C@H]3[C@H](O)[C@@H]12`, the inhibition (usually the change of the read-out against control, counted positive when it falls) was -9.39% [at 5 µM].

As for `N/C(=N\[N+](=O)[O-])N/N=C/c1ccc(O)cc1`, the IC50 was 20.8 µM (active). Still for that read-out and setting: in the case of `CC1CN1P(=O)(Oc1ccc2ccccc2c1)N1CC1C` (stereo unspecified) it was “inactive”; in that of `Cc1cccc(N2C(=O)/C(=C/c3ccc(CN(CCC#N)S(C)(=O)=O)o3)C(=O)NC2=S)c1`, “inactive”; in that of `COc1ccccc1N1CCN(Cc2cccc(Br)c2)CC1`, “inactive”. Same read-out and setting: in the case of `O=C1NC(=S)N(C2CC2)C(=O)/C1=C/c1ccc2c(c1)CCN2CCCCl` it was “inactive”; in that of `NC(N)=N/N=C/c1ccc(N(c2ccccc2)c2ccccc2)cc1`, “inactive”; in that of `Cc1ccccc1N1C(=O)NC(=O)/C(=C\c2cnn(-c3ccccc3)c2)C1=O`, “inactive”. The same measure, in the same setting: in the case of `CCN1CCN(CC(c2ccccc2)c2ccccc2)CC1` it was “inactive”; in that of `COc1cc(/C=C/c2nc3ccccc3c(=O)n2-c2ccccc2O)ccc1O`, 38.1 µM (active).

In the case of `Nc1ccc2c3c(cccc13)-c1ccccc1-2`, the IC50 was 55.5 µM (active). The same measure, in the same setting: in the case of `Cc1cc(-c2ccc(N)c(C)c2)ccc1N` it was 14.2 µM (active); in that of `O=c1c2ccccc2nc(/C=C/c2ccc(O)cc2)n1-c1ccccc1O`, 60.4 µM (active); in that of `Brc1cccc(CNCCc2ccc3c(c2)OCO3)c1`, “inactive”. As for `Nc1ccc(N=Nc2ccc(N)cc2)cc1`, the IC50 was 20.5 µM (active). `CN(C)c1ccc(/C=C/C=C/c2sc3ccccc3[n+]2C)cc1`: the IC50 was 70.2 µM (active).

With `COc1ccc(CCNCc2cccc(C(F)(F)F)c2)cc1OC`, the IC50 result is “inactive”. On the same count and under the same terms, the result for `CCc1ccc(CNCCc2c[nH]c3ccccc23)cc1` reads “inactive”; that for `O=C(O)c1ccccc1-c1ccc(C=C2C(=O)N(c3ccccc3)C(=S)N(c3ccccc3)C2=O)o1`, “inactive”; that for `CC[N+](C)(CC)CCCCOc1ccc2c(c1)C(=O)c1cc(OCCCC[N+](C)(CC)CC)ccc1-2`, “inactive”. Same read-out and setting: the result for `Fc1ccc(CNCCc2ccccc2)cc1` reads “inactive”; that for `Cc1nn(CCC#N)c2c1P(=S)(N1CCCC1)OC(c1ccc(F)cc1)=N2` (stereo unspecified), “inactive”; that for `Cc1ccc(OCC(=O)N2CCN(Cc3ccc([N+](=O)[O-])cc3)CC2)cc1`, “inactive”. The same measure, in the same setting: in the case of `COc1ccc(Br)cc1CNCCc1cccc(Cl)c1` it was “inactive”; in that of `COc1cc(N2CCOCC2)ccc1/C=C1\C(=O)NC(=O)N(Cc2ccc3c(c2)OCO3)C1=O`, “inactive”.

Take `COc1ccc(/C=C2\C(=O)NC(=S)N(C)C2=O)cc1C`: the IC50 entry was “inactive”. With `O=C(Cc1ccccc1)N1CCN(Cc2ccc(F)cc2)CC1`, the IC50 result was “inactive”. Same read-out and setting: in the case of `COc1ccc(CNCCc2ccc(Cl)cc2)c(OC)c1OC` it was “inactive”; in that of `COc1cc(N2CCOCC2)ccc1/C=C1\C(=O)NC(=O)N(Cc2cccs2)C1=O`, “inactive”; in that of `O=P(Oc1ccc(-c2ccccc2)cc1)(N1CC1)N1CC1`, “inactive”. On the same count and under the same terms, in the case of `O=C1NC(=O)N(c2ccccc2)C(=O)/C1=C/c1coc2ccc(O)cc2c1=O` it was “inactive”; in that of `O=C1NC(=O)C(=Cc2c(Cl)cccc2Cl)C(=O)N1`, “inactive”. Still for that read-out and setting: the result for `C1=Cc2ccccc2Nc2ccccc21` reads 12.4 µM (active); that for `Cc1cc(-c2cc(C)c(N)c(C)c2)cc(C)c1N`, 11.2 µM (active).

For `CCN(CCCl)c1cc(CN(C)C)cc(NC(=O)c2ccc(C(=O)Nc3cc(CN(C)C)cc(N(CC)CCCl)c3)cc2)c1`, the IC50 entry is “inactive”. Still for that read-out and setting: in the case of `O=C1NC(=O)C(=Cc2cc(Cl)ccc2OCc2ccc(C(=O)O)cc2)C(=O)N1` it was “inactive”. On the same count and under the same terms, the result for `O=C(COc1ccc2ccccc2c1)N1CCN(Cc2ccncc2)CC1` reads “inactive”.
